{"source": "PubChem BioAssay (NCATS)", "note": "Several values for one entry are separate records, joined by “and”; a condition that tells them apart may be missing. Equal entries are not always repeated. Records with an inconclusive call do not appear. A call without a number means that no potency is given here. Activity calls are given as the source filed them. The call rests on the fitted dose curve."}
{"experiment": "Cytotoxicity counterscreen for inhibitors of SARS-CoV-2 cell entry (AID 1645845); further: nearly all actives have a fitted effect of over 50% in size", "conditions": "cell viability (SARS-CoV-2 entry assay cells); series mostly up to 57.1 µM", "outline": "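Expi293F/hACE2 cells seeded overnight; cpd pin-transferred in DMSO, 1 h preincubation, + media, 48 h 37 C 5% CO2; ATPLite 1step luminescence; normalized to cells and no cells.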"}
{"smiles": "OC(CCN1CCCC1)(c1ccccc1)C1CCCCC1", "note": "(stereo not given)", "Potency": "inactive"}
{"smiles": "CCC(=O)O[C@H]1[C@H](O[C@@H]2[C@@H](C)[C@H](O[C@H]3C[C@@](C)(OC)[C@@H](O)[C@H](C)O3)[C@@H](C)C(=O)O[C@H](CC)[C@@](C)(O)[C@H](O)[C@@H](C)C(=O)[C@H](C)C[C@@]2(C)O)O[C@H](C)C[C@@H]1N(C)C", "Potency": "inactive"}
{"smiles": "CC[C@@H](CO)NCCN[C@@H](CC)CO", "Potency": "inactive"}
{"smiles": "Cn1cc[nH]c1=S", "Potency": "inactive"}
{"smiles": "Cc1cccc(Nc2ccncc2S(=O)(=O)NC(=O)NC(C)C)c1", "Potency": "inactive"}
{"smiles": "N=c1nc(N2CCCCC2)cc(N)n1O", "Potency": "inactive"}
{"smiles": "CCCc1nc2c(C)cc(-c3nc4ccccc4n3C)cc2n1Cc1ccc(-c2ccccc2C(=O)O)cc1", "Potency": "inactive"}
{"smiles": "N=C(N)c1ccc(OCCCCCOc2ccc(C(=N)N)cc2)cc1", "Potency": "inactive"}
{"smiles": "CCCCc1ncc(/C=C(\\Cc2cccs2)C(=O)O)n1Cc1ccc(C(=O)O)cc1", "Potency": "inactive"}
{"smiles": "Cc1ccc(-n2[nH]c(C)c(N=Nc3cccc(-c4cccc(C(=O)O)c4)c3O)c2=O)cc1C", "Potency": "inactive"}
{"smiles": "CCCCc1nc(Cl)c(CO)n1Cc1ccc(-c2ccccc2-c2nn[nH]n2)cc1", "Potency": "inactive"}
{"smiles": "CN(C)CCC=C1c2ccccc2CCc2ccccc21", "Potency": "inactive"}
{"smiles": "NC(=O)c1cn(Cc2c(F)cccc2F)nn1", "Potency": "inactive"}
{"smiles": "O=C(O)c1cn(C2CC2)c2cc(N3CCNCC3)c(F)cc2c1=O", "Potency": "inactive"}
{"smiles": "Cc1nc2n(c(=O)c1CCN1CCC(c3noc4cc(F)ccc34)CC1)CCCC2", "Potency": "inactive"}
{"smiles": "CC1=NS(=O)(=O)c2cc(Cl)ccc2N1", "Potency": "inactive"}
{"smiles": "O=C(CCCN1CCC(O)(c2ccc(Cl)cc2)CC1)c1ccc(F)cc1", "Potency": "inactive"}
{"smiles": "O=C(C1CCCCC1)N1CC(=O)N2CCc3ccccc3C2C1", "note": "(stereo not given)", "Potency": "inactive"}
{"smiles": "O=C(NCCN1CCOCC1)c1ccc(Cl)cc1", "Potency": "inactive"}
{"smiles": "Cc1nc2n(c(=O)c1CCN1CCC(c3noc4cc(F)ccc34)CC1)CCC[C@H]2O", "Potency": "inactive"}
{"smiles": "NS(=O)(=O)c1cc2c(cc1Cl)NC=NS2(=O)=O", "Potency": "inactive"}
{"experiment": "Primary qHTS to identify inhibitors of SARS-CoV-2 cell entry (AID 1645846); further: nearly all actives have a fitted effect of over 45% in size; further: potency means the concentration at half of the fitted maximal effect", "conditions": "SARS-CoV-2 pseudovirus cell entry assay, luminescence; activity change, negative = inhibition: at 57.1 µM (top of the series) unless noted; series mostly up to 57.1 µM", "outline": "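Luminescence readout (Bright-Glo luciferase) 48 h after pseudoparticle addition. HEK293-ACE2 cells, 1500/well; compound pre-incubation 1 h; Normalized to spike PP and bald PP.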"}
{"smiles": "CC/C=C(\\C(=O)N[C@@H]1C(=O)N2C(C(=O)OCOC(=O)C(C)(C)C)=C(COC(N)=O)CS[C@H]12)c1csc(N)n1", "activity change, negative = inhibition": "-26.6%"}
{"smiles": "O=C1[C@H](CC[C@H](O)c2ccc(F)cc2)[C@@H](c2ccc(O)cc2)N1c1ccc(F)cc1", "activity change, negative = inhibition": "1.63% and -17.2%"}
{"smiles": "O=C(c1ccccc1)c1ccc2n1CCC2C(=O)O", "note": "(stereo not given)", "Potency": "inactive"}
{"smiles": "C[C@@H]1C[C@H]2[C@@H]3CCC4=CC(=O)C=C[C@]4(C)[C@@]3(F)[C@@H](O)C[C@]2(C)[C@@]1(O)C(=O)CO", "Potency": "inactive"}
{"smiles": "COc1ccccc1OCC(O)COC(N)=O", "note": "(stereo not given)", "Potency": "inactive"}
{"smiles": "Nc1nc2c(ncn2COCCO)c(=O)[nH]1", "Potency": "inactive"}
{"smiles": "Cc1nccn1CC1CCc2c(c3ccccc3n2C)C1=O", "note": "(stereo not given)", "activity change, negative = inhibition": "-12.3%"}
{"smiles": "O=P(O)(O)C(O)(Cc1cccnc1)P(=O)(O)O", "activity change, negative = inhibition": "4.27% and -14.8%"}
{"smiles": "CC[C@@H](CO)NCCN[C@@H](CC)CO", "activity change, negative = inhibition": "-13.9%"}
{"smiles": "Cn1cc[nH]c1=S", "Potency": "inactive"}
{"smiles": "N=c1nc(N2CCCCC2)cc(N)n1O", "activity change, negative = inhibition": "-11.3%"}
{"smiles": "N=C(N)c1ccc(OCCCCCOc2ccc(C(=N)N)cc2)cc1", "Potency": "15.8 µM (active)"}
{"smiles": "CCCCc1nc(Cl)c(CO)n1Cc1ccc(-c2ccccc2-c2nn[nH]n2)cc1", "Potency": "inactive"}
{"smiles": "NC(=O)c1cn(Cc2c(F)cccc2F)nn1", "Potency": "inactive"}
{"smiles": "Cc1nc2n(c(=O)c1CCN1CCC(c3noc4cc(F)ccc34)CC1)CCCC2", "Potency": "inactive"}
{"smiles": "CC1=NS(=O)(=O)c2cc(Cl)ccc2N1", "Potency": "inactive"}
{"smiles": "O=C(C1CCCCC1)N1CC(=O)N2CCc3ccccc3C2C1", "note": "(stereo not given)", "Potency": "inactive"}
{"smiles": "O=C(NCCN1CCOCC1)c1ccc(Cl)cc1", "Potency": "inactive"}
{"smiles": "NS(=O)(=O)c1cc2c(cc1Cl)NC=NS2(=O)=O", "Potency": "inactive"}
